The results in this text go back to the supplement of paper PMC13380429.

A number with no mark means an inactive call.

The subject of the test is Vero E6 infected with SARS-CoV-2. The test is described as follows: inhibition of SARS-CoV-2 cytopathic effect; higher = more antiviral protection, active = above 15. Conditions: 833.33 nM; 48 h. (In general: Protection from cytopathic effect is a common read-out in antiviral testing.)
As to `O=Nc1c(-c2c(O)[nH]c3cc(Br)ccc23)[nH]c2ccccc12` [GSK-3-inhibitor-IX], the “inhibition of SARS-CoV-2 cytopathic effect” value (from here on “inhibition”) is 13.8%.

As for `O=c1[nH]c2ccccc2c(=O)n1CCCN1CCN(c2ccccc2)CC1` [pelanserin], the “inhibition” value is 1.18%.

With `C[C@]12C=CC(=O)C=C1CC[C@@H]1[C@@H]2[C@@H](O)C[C@@]2(C)[C@H]1CC[C@]2(O)C(=O)COC(=O)CCC(=O)O` [prednisolone-hemisuccinate], the “inhibition” value was 3.76%.

As for `CC(O)(P(=O)(O)O)P(=O)(O)O` [etidronic-acid], the “inhibition” value is 0.77%.

On to `COC(=O)[C@@]12OC[C@]34[C@H]([C@@H](O)[C@@H]1O)[C@@]1(C)CC(=O)C(O)=C(C)[C@@H]1C[C@H]3OC(=O)[C@H](OC(=O)/C=C(\C)C(C)C)[C@@H]24` [bruceantin], for which the “inhibition” value is 4.61%.

Consider `COc1cn(-c2ccc(-n3cccn3)cc2F)nc(-c2ccnn2-c2ccccc2)c1=O`, for which the “inhibition” value was 2.26%.

`O=C(O)c1ccc2nc(-c3cc(Cl)cc(Cl)c3)oc2c1` [tafamidis-meglumine]: the “inhibition” value was 1.34%.

Consider `CC(C)NC[C@@H](O)COc1ccccc1-n1cccc1` (racemic) [isamoltane], for which the “inhibition” value is 1.65%.

In the case of `O=c1ccc2ccc(OCCCCN3CCN(c4cccc5sccc45)CC3)cc2[nH]1` [brexpiprazole], the “inhibition” value is 2.71%.

With `COC(=O)Nc1nc2cc(C(=O)c3ccc(F)cc3)ccc2[nH]1` [flubendazole], the “inhibition” value was 0.07%.

`CC1CCN(C(c2ccc(F)cc2)c2ccc(C(C)C(=O)O)cc2-c2ccc(C(F)(F)F)cc2)CC1` (stereo not drawn): the “inhibition” value is -0.11%.

As to `O=C(O)c1c(Sc2ccccc2)c2cc(Cl)ccc2n1Cc1ccc(Cl)cc1`, the “inhibition” value was 3.75%.

`O=C(COP(=O)(O)O)[C@@H](O)[C@H](O)[C@H](O)COP(=O)(O)O` [fosfructose]: the “inhibition” value was 1.38%.

Turning to `COc1cc(-n2cnc3cc(-c4ccc(Cl)cc4)sc3c2=O)ccc1OCCN1CCCC1`, the “inhibition” value was -2.38%.

Turning to `CN(C)Cc1ccc(S(=O)(=O)n2ccc(/C=C/C(=O)NO)c2)cc1` [resminostat], the “inhibition” value was -9.24%.

For `CN=C(N)NCCC[C@H](N)C(=O)O` [L-monomethylarginine], the “inhibition” value is 1.39%.

Take `c1ccc(-c2ccc(C(c3ccccc3)n3ccnc3)cc2)cc1` (stereo not drawn) [bifonazole]: the “inhibition” value was -11.6%.

With `CC/C=C\C/C=C\C/C=C\C/C=C\C/C=C\C/C=C\CCC(=O)OCC` [doconexent-ethyl-ester], the “inhibition” value was 0.72%.

With `O=S(=O)(c1cccc2cnccc12)N1CCCNCC1` [fasudil], the “inhibition” value is -2.42%.

For `CN1C(=O)C[C@@H](C(=O)N[C@@H](Cc2c[nH]cn2)C(=O)N2CCC[C@H]2C(N)=O)NC1=O` [taltirelin], the “inhibition” value was 3.21%.

`CCC1(CC)C(=O)C=CNC1=O` [pyrithyldione]: the “inhibition” value is -6.45%.

Consider `O=c1c(-c2ccc(O)cc2)coc2cc(O)cc(O)c12` [genistein], for which the “inhibition” value was 3.3%.

On to `COc1cc(Br)c(S(=O)(=O)Nc2ccc(Cl)c(O[C@@H]3CCN(C)C3)c2)cc1OC`, for which the “inhibition” value is -0.33%.

Consider `CCCSc1ccc2[nH]c(NC(=O)OC)nc2c1` [albendazole], for which the “inhibition” value is -0.32%.

As to `N#C/C(=C\c1ccc(O)c(O)c1)C(=O)NCCCc1ccccc1`, the “inhibition” value is 0.57%.

In the case of `CCOC(=O)c1ccc(N(C)c2csc(-c3ccccc3)n2)cc1` [neuropathiazol], the “inhibition” value was 2.12%.

On to `CC(C)NC(=N)NC(=N)Nc1ccc(Cl)cc1` [proguanil], for which the “inhibition” value was -1.01%.

Regarding `c1ccc2c(Oc3nc(Nc4ccc(N5CCOCC5)cc4)c4ncn(C5CCCCC5)c4n3)cccc2c1` [purmorphamine], the “inhibition” value is 2.43%.

`O=C1NCN(c2ccccc2)C12CCN(CCCC(c1ccc(F)cc1)c1ccc(F)cc1)CC2` [fluspirilene]: the “inhibition” value is -5.63%.

Turning to `CC(C)Oc1ccc2c(=O)c3cc(C(=O)O)ccc3oc2c1`, the “inhibition” value was -1.68%.

As to `COc1ccc(-c2nc(-c3ccc(-c4cccc(Cl)c4)o3)[nH]c2-c2ccc(OC)cc2)cc1` [neurodazine], the “inhibition” value was 5.51%.

Consider `C[C@@H](N)c1ccc(C(=O)Nc2ccnc3[nH]ccc23)cc1`, for which the “inhibition” value was -5.51%.

As for `CC1CCN(CCCC(=O)c2ccc(F)cc2)CC1` [melperone], the “inhibition” value is 0.99%.
